Among the data in PubChem BioAssay (NCATS) are outcome and Potency values, retold here.

SMILES strings stand for the structures. Values joined by “and” are separate entries in the source; they are usually repeats but may differ in a detail not shown here. Identical values can stand only once. Inconclusive results are not listed. A structure can be active in one record and inactive in another. Active and inactive are the calls of the source. Unless noted, calls follow the shape of the dose curve; as a rule, active = well fitted curve in the direction sought with a large enough effect; inconclusive = small, poorly fitted or top-dose-only effect, or another doubt; inactive = no such curve, though single readings can be large; an effect the other way counts as inactive or inconclusive.

The target of test [1] is Calcium and integrin-binding protein 1 (Homo sapiens) (UniProt Q99828). The test can be described thus: Primary qHTS for Identification of Calcium Integrin Binding Protein 1 (CIB1) Competitor (AID 1508620).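 Also: GST tagged CIB1 binding a fluorescein labelled alphaIIb integrin peptide tracer; top concentration of the series differs between compounds.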 The essentials:
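Fluorescence polarization competition: GST-tagged CIB1 (1 uM final) preincubated with compound 15 min at room temperature, then FITC-labelled alphaIIb peptide (100 nM final) added. After 15 min at room temperature, polarization read at Ex 480/Em 540.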
For orientation: In qHTS, concentration-response curves come from the screen itself.

Test [2] is described as follows: Primary qHTS for small molecule stabilizers of the endoplasmic reticulum resident proteome: Secreted ER Calcium Modulated Protein (SERCaMP) assay (AID 1508630). The essentials:
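The SH-SY5Y reporter protocol was run at 3 concentrations up to 38.3 uM (primary) or 11 concentrations (follow-up): 16 h compound, 100 nM thapsigargin for 4 h, then extracellular luciferase luminescence.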

Test [3] is described as follows: A High-Content qHTS Against Drug Library for the Identification of Small Molecules that Inhibit DYT1 Early Onset Primary Dystonia-Associated Cell Pathology (AID 1645839; calls by dose curve; also: series mostly up to about 46 µM). The method, boiled down:
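Cells were seeded and left for 24 h, then dosed with compound alongside tetracycline induction of mutant EGFP-TorsinA. They were incubated for 48 h, fixed in 4% paraformaldehyde, permeabilized and imaged for mislocalization (%pathology) and cell count.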

Test [4] deals with N-terminal Xaa-Pro-Lys N-methyltransferase 1 (Homo sapiens) (UniProt Q9BV86). The test can be described thus: Confirmatory qHTS for Inhibitors of N-terminal methyltransferase 1 (NTMT1): MTaseGlo Assay (AID 1645874).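 Also: luminescence from SAH made as NTMT1 methylates SPKRIA peptide using SAM; series mostly up to about 100 µM; nearly all actives have a fitted effect of over 65% in size.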 The method, boiled down:
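Inhibition was derived from luminescence after SAH-to-ATP conversion, scaled between no-enzyme and DMSO wells, then fitted by 4-parameter Hill. Conditions: 125 nM NTMT1, 100 uM SAM, 1 uM SPKRIA, 30 min RT.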

Test [5] is described as follows: Primary qHTS for inhibitors of nuclear receptor binding SET domain protein 2 (NSD2) in an isogenic RCH-ACV NSD2 p.E1099K mutant (9B) (AID 1645876). Also: nearly all actives have a fitted effect of over 70% in size. Also: potency is read from the fitted curve at half-maximal effect.
A short description of test [6]: Primary qHTS for inhibitors of nuclear receptor binding SET domain protein 2 (NSD2) in an RCH-ACV wild type WT cells (2C) (AID 1645877). Also: nearly all actives have a fitted effect of over 70% in size. Also: potency is read from the fitted curve at half-maximal effect.
Test [7] has as its target Cytochrome P450 3A4 (Homo sapiens) (UniProt P08684). Description: Cytochrome P450 family 3 subfamily A member 4 (CYP3A4) small molecule antagonists: luciferase qHTS assay (AID 1645841; active = well fitted curve in the direction sought with a large enough effect in the repeat runs; an effect the other way counts as inactive or inconclusive; also: nearly all actives have a fitted effect of over 45% in size). The essentials:
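P450-Glo CYP3A4 enzyme with proluciferin substrate preincubated 10 min with compound at room temperature, then NADPH regeneration 1 h. Luciferin detection reagent added for 20 min; luminescence recorded. Ketoconazole positive control.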

The target of test [8] is Cytochrome P450 2C9 (Homo sapiens) (UniProt P11712). The test can be described thus: Cytochrome P450 family 2 subfamily C member 9 (CYP2C9) small molecule antagonists: luciferase biochemical (cell-free) qHTS assay (AID 1645842; active = well fitted curve in the direction sought with a large enough effect in the repeat runs; an effect the other way counts as inactive or inconclusive; also: nearly all actives have a fitted effect of over 55% in size; also: potency is read from the fitted curve at half-maximal effect). The essentials:
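P450-Glo CYP2C9 system: proluciferin substrate with enzyme in mix containing 0.4% BSA, 10 min at room temperature, then NADPH regeneration solution added and incubated 1 h at 37C. Detection reagent stopped reaction; luminescence read after 20 min as RLU.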

Test [9] concerns the target Cytochrome P450 2D6 (Homo sapiens) (UniProt P10635). Description: Cytochrome P450 family 2 subfamily D member 6 (CYP2D6) small molecule antagonists: luciferase biochemical (cell-free) qHTS assay (AID 1645840; active = well fitted curve in the direction sought with a large enough effect in the repeat runs; an effect the other way counts as inactive or inconclusive; also: nearly all actives have a fitted effect of over 55% in size; also: potency is read from the fitted curve at half-maximal effect). The method, boiled down: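 P450-Glo CYP2D6 system: proluciferin substrate converted by enzyme to luciferin, read by luminescence proportional to activity. Enzyme-substrate mix with compound 10 min at room temperature, then NADPH regeneration 1 h before detection reagent.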

Cytochrome P450 2C9 (Homo sapiens), sequence (P11712 whole entry, looked up): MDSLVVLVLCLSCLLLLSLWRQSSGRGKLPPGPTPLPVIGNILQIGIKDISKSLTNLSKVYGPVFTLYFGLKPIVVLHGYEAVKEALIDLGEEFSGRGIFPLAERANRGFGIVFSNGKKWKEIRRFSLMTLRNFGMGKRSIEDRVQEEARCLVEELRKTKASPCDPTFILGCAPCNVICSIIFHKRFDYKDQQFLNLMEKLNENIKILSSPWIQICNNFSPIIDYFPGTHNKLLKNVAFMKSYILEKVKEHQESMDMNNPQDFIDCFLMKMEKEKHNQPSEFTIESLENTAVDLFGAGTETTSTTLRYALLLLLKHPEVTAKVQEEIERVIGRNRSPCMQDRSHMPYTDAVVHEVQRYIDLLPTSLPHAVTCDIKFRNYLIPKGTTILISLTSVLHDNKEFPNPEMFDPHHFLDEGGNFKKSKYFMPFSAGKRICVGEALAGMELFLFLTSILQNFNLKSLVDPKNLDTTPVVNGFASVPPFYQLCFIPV
Cytochrome P450 2D6 (Homo sapiens), sequence (P10635 whole entry, looked up): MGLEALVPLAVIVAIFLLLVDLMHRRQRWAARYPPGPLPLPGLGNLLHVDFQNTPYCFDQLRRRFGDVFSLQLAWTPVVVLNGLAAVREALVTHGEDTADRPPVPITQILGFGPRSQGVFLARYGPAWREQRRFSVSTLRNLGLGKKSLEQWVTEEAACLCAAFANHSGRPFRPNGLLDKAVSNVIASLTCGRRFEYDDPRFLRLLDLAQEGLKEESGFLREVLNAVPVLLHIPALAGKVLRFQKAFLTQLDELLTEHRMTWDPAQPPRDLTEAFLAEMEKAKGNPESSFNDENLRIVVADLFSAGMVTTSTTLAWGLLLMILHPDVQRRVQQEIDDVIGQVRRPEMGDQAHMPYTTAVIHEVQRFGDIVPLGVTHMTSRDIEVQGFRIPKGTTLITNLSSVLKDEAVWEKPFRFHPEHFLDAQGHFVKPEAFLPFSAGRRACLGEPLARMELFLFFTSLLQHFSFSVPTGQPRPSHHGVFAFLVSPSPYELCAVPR
Calcium and integrin-binding protein 1 (Homo sapiens), sequence (Q99828 whole entry, looked up): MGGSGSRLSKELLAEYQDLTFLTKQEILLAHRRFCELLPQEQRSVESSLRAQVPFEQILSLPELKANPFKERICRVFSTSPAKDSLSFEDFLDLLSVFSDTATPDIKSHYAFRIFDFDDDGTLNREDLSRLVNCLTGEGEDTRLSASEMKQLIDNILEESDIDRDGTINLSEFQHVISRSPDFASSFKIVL
N-terminal Xaa-Pro-Lys N-methyltransferase 1 (Homo sapiens), sequence (Q9BV86 whole entry, looked up): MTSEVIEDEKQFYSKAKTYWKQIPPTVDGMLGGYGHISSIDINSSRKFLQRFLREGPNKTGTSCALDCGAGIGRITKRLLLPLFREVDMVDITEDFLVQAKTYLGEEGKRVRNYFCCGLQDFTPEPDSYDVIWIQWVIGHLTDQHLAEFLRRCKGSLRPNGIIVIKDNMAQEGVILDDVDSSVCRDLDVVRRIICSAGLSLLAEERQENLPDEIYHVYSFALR
Cytochrome P450 3A4 (Homo sapiens), sequence (P08684 whole entry, looked up): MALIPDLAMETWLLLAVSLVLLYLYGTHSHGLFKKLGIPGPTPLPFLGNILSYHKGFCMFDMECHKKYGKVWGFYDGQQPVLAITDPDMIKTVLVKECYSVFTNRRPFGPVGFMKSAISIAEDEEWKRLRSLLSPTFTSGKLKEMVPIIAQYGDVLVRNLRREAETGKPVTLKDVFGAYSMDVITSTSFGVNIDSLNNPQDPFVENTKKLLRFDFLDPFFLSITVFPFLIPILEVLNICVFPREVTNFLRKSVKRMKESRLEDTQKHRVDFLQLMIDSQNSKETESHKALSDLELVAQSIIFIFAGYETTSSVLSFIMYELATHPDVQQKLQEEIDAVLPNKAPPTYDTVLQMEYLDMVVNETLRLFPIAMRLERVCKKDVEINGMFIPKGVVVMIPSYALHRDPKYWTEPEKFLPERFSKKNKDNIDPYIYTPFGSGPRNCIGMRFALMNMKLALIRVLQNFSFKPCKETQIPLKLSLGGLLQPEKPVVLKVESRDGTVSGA

`CCc1cc(C(N)=S)ccn1`: the outcome in test [1] was inactive. Also, the Potency entry in test [2], in test [3], in [4], in [5] and in [6] was “inactive” in each case.
Take `O=C(O)c1ccc(-n2nc(-c3ccccc3O)nc2-c2ccccc2O)cc1`: the result in test [1] and in [7] was inactive. For the same compound, the Potency entry in [2] and in test [8] was “inactive” throughout. Moreover, the Potency is 6.68 µM (active) and 4.17 µM (active) in test [5]; 5.31 µM (active) and 4.17 µM (active) in test [6].
Consider `CCOC(=O)[C@H](CCc1ccccc1)N[C@H]1CCc2ccccc2N(CC(=O)O)C1=O`, for which the outcome in [1] was inactive. Moreover, the Potency result in [2], in test [5] and in test [6] was “inactive” each time. Further, the Potency in [8] was 4.9 µM (active).
As to `N=C(N)c1ccc(OCCCCCOc2ccc(C(=N)N)cc2)cc1`, the result in test [1] was inactive. In addition, the Potency entry in test [2] and in [3] was “inactive” in each case. Moreover, the Potency is 4.73 µM (active) and 3.72 µM (active) in [5]; 4.22 µM (active) and 4.68 µM (active) in test [6].
`C[C@@H](NCCCc1cccc(C(F)(F)F)c1)c1cccc2ccccc12`: the result in test [1] was inactive. In [2], the Potency entry was “inactive”. The Potency in test [9] was 30.9 nM (active) and 19 nM (active); in test [8], 26.8 µM (active); in [5] it was 13.3 µM (active) and 18.6 µM (active); in [6], 15 µM (active) and 14.8 µM (active).
On to `CC1=CC(=O)c2ccccc2C1=O`, for which the outcome in test [1] was inactive. Also, the Potency entry in test [2] was “inactive”. The Potency in [9] is 15.5 µM (active); in test [5], 31.6 µM (active) and inactive.
Regarding `COC(=O)Nc1nc2ccc(Sc3ccccc3)cc2[nH]1`, in test [1], the outcome was inactive. For the same compound, the Potency entry in test [3], in [9] and in test [8] was “inactive” throughout. Moreover, the Potency in test [5] is 266 nM (active) and 417 nM (active); in test [6], 266 nM (active) and 372 nM (active).
On to `COC(=O)Nc1nc2ccc(C(=O)c3ccccc3)cc2[nH]1`, for which the Potency result in test [2], in test [9] and in [8] was “inactive” each time. In addition, the Potency in test [5] is 211 nM (active) and 417 nM (active); in [6], 106 nM (active) and 372 nM (active).
As to `CCOCC(O)COc1ccc(NC(=O)CC[S+](C)C)cc1` (stereo not given), the result in test [1] was inactive. Moreover, the Potency result in test [3], in test [8], in [5] and in test [6] was “inactive” throughout.
In the case of `COCCCOc1cc(C[C@@H](C[C@H](N)[C@@H](O)C[C@H](C(=O)NCC(C)(C)C(N)=O)C(C)C)C(C)C)ccc1OC`, the outcome in test [1] was inactive. The Potency entry in test [3], in [8] and in test [6] was “inactive” each time.
`CCCN[C@H]1CCc2nc(N)sc2C1`: the outcome in [1] was inactive. For the same compound, the Potency result in [3], in test [8], in [5] and in test [6] was “inactive” in each case.
`O=C(O)c1cn(C2CC2)c2cc(N3CCNCC3)c(F)cc2c1=O`: in [3], the Potency entry was “inactive”.
In the case of `CNS(=O)(=O)Cc1ccc2[nH]cc(CCN(C)C)c2c1`, the result in test [1] was inactive. Also, the Potency result in test [3], in test [8], in test [5] and in test [6] was “inactive” throughout.
`NC(=O)c1cccnc1`: the outcome in [1] was inactive. Also, the Potency result in [3], in [8], in test [5] and in test [6] was “inactive” each time.
`O=S(=O)(c1cccc2cnccc12)N1CCCNCC1`: the result in test [1] was inactive. Moreover, the Potency entry in test [3], in test [8] and in [5] was “inactive” throughout.
As for `O=C(O)CCn1c2c(c3ccccc31)C[C@H](NS(=O)(=O)c1ccc(F)cc1)CC2`, the Potency entry in test [3] and in test [9] was “inactive” in each case. For the same compound, the Potency in [8] is 17.4 µM (active).
Turning to `COc1ccccc1OCC(O)COC(N)=O` (stereo not given), in [1], the result was inactive. Besides, the Potency result in test [3], in test [8], in test [5] and in [6] was “inactive” throughout.
